# Assay results published in PubChem BioAssay (NCI).
# This is part of a sample that, as a whole, favours compounds with a hit. Of some 79,000 tested, about 15% had one in any assay. Values without a mark were called inactive. Calls of active or inactive are those of the source. No stated cut-off is given here; in the data, active means growth inhibition above about 70%; inactive means the rest.
# Legend:
# [1] = NCI Yeast Anticancer Drug Screen. Data for the rad52 strain (AID 147);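 further: 0% = growth of vehicle-treated control cultures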; conditions: S. cerevisiae rad52 mutant growth inhibition, hits give high values
# Outline: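 Genetically altered yeast (DNA damage repair defect) treated with compound; inhibition calculated relative to vehicle.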
# [2] = NCI Yeast Anticancer Drug Screen. Data for the wt1 strain (AID 149);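 further: 0% = growth of vehicle-treated wt1 cultures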; conditions: S. cerevisiae wt1 strain (SPY 50644) growth inhibition, hits give high values
# Outline: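 Readout: yeast growth inhibition, normalised to vehicle controls, in the wt1 strain exposed to test compounds.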
# [3] = NCI Yeast Anticancer Drug Screen. Data for the rad50EPP+ strain (AID 151);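 further: 0% = growth of vehicle-treated control cultures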; conditions: S. cerevisiae rad50 mutant strain, hits give high values
# Outline: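 Strain rad50EPP+; compound exposure; % growth inhibition vs vehicle.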
# [4] = NCI Yeast Anticancer Drug Screen. Data for the mgt1 strain (AID 153); conditions: S. cerevisiae mgt1 mutant growth inhibition, hits give high values
# Outline: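 Read-out: yeast growth inhibition vs vehicle control. Strain mgt1, drawn from a panel altered in DNA damage repair or cell cycle control.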
# [5] = NCI Yeast Anticancer Drug Screen. Data for the rad50 strain (AID 155);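 further: 0% = growth of vehicle-only cultures of the same strain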; conditions: S. cerevisiae rad50 strain growth inhibition, hits give high values
# Outline: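 Compounds were tested on a yeast strain with an engineered DNA damage repair alteration; the reported value is growth inhibition normalised to vehicle treatment.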
# [6] = NCI Yeast Anticancer Drug Screen. Data for the mec2-1 strain (AID 157); conditions: S. cerevisiae mec2-1 strain, hits give high values
# Outline: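 Cells of the genetically defined mec2-1 yeast strain are incubated with test compound. Inhibition of growth is calculated against vehicle-treated controls.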
# [7] = NCI Yeast Anticancer Drug Screen. Data for the rad14 strain (AID 159);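 further: 0% = growth of vehicle-treated control cultures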; conditions: S. cerevisiae rad14 strain growth inhibition, hits give high values
# Outline: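 Compound-treated yeast with a defined DNA-repair lesion; growth inhibition normalised to vehicle-treated cultures.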
# [8] = NCI Yeast Anticancer Drug Screen. Data for the sgs1 mgt1 strain (AID 161);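 further: 0% = growth of cultures given vehicle only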; conditions: S. cerevisiae sgs1 mgt1 strain, hits give high values
# Outline: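 Inhibition of yeast growth, normalised to vehicle-treated controls, is reported for a strain bearing genetic alterations in DNA damage repair.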
# [9] = NCI Yeast Anticancer Drug Screen. Data for the CLN2oe strain (AID 163);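 further: 0% = growth of vehicle-only control cultures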; conditions: S. cerevisiae CLN2oe strain, hits give high values
# Outline: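 Strain altered in cell-cycle control, incubated with compound; growth compared to solvent-treated controls.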
# [10] = NCI Yeast Anticancer Drug Screen. Data for the cln2 rad14 strain (AID 165);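 further: 0% = growth equal to vehicle treated cultures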; conditions: S. cerevisiae cln2 rad14 strain, hits give high values
# Outline: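 The screen exposed genetically defined yeast (cln2 rad14) to test compounds and scored growth inhibition relative to vehicle-treated controls.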
# [11] = NCI Yeast Anticancer Drug Screen. Data for the bub3 strain (AID 167); conditions: S. cerevisiae bub3 mutant strain, hits give high values
# Outline: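 Growth of a checkpoint-deficient yeast mutant is measured after compound exposure. Values represent inhibition relative to vehicle.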
# [12] = NCI Yeast Anticancer Drug Screen. Data for the wt2 strain (AID 169);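 further: 0% = growth of vehicle-treated yeast cultures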; conditions: S. cerevisiae wt2 strain growth inhibition, hits give high values
# Outline: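 Steps: yeast strain treated with compound; growth recorded; inhibition calculated relative to cultures given vehicle alone.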
# [13] = NCI Yeast Anticancer Drug Screen. Data for the mlh1 strain (AID 171);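 further: 0% = growth of vehicle-treated control cultures of the same strain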; conditions: S. cerevisiae mlh1 strain growth inhibition, hits give high values
# Outline: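 Yeast screen: mutant strain plus compound, growth scored against vehicle control wells.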
# [14] = NCI Yeast Anticancer Drug Screen. Data for the sgs1 strain (AID 173);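 further: 0% = growth of vehicle-only control cultures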; conditions: S. cerevisiae sgs1 mutant, hits give high values
# Outline: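 Inhibition of yeast growth served as the measure. The mutant strain was treated with each compound, and growth was normalised to cultures receiving vehicle alone.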
# [15] = NCI Yeast Anticancer Drug Screen. Data for the mlh1 rad18 strain (AID 175); conditions: S. cerevisiae mlh1 rad18 strain growth inhibition, hits give high values
# Outline: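 Compound-treated yeast growth, normalised to vehicle controls. Strain bears defined DNA repair mutations.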
# [16] = NCI Yeast Anticancer Drug Screen. Data for the rad18 strain (AID 177); conditions: S. cerevisiae rad18 mutant growth inhibition, hits give high values
# Outline: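 Inhibition values reflect reduced yeast growth compared with vehicle-treated controls, using a strain engineered with a DNA damage repair defect.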
# [17] = at 5.0 µM (retest, dose inferred, filed as 0.5)
# [18] = at 50.0 µM (retest, dose inferred, filed as 5.0)
compound,measurement,setting,value
CC(=O)Cc1ccc[cH-]1.[Fe+2].c1cc[cH-]c1,growth inhibition,[1]; at 1.2 µM,5%
same,growth inhibition,[1]; at 3.7 µM,7%
same,growth inhibition,[1]; at 11.0 µM,9%
same,growth inhibition,[1]; at 33.0 µM,18%
same,growth inhibition,[1]; at 100.0 µM,46%
same,growth inhibition,[2]; at 1.2 µM,1%
same,growth inhibition,[2]; at 3.7 µM,2%
same,growth inhibition,[2]; at 11.0 µM,14%
same,growth inhibition,[2]; at 33.0 µM,10%
same,growth inhibition,[2]; at 100.0 µM,7%
same,growth inhibition,[3]; at 1.2 µM,3%
same,growth inhibition,[3]; at 3.7 µM,4%
same,growth inhibition,[3]; at 11.0 µM,8%
same,growth inhibition,[3]; at 33.0 µM,15%
same,growth inhibition,[3]; at 100.0 µM,13%
same,growth inhibition,[4]; at 1.2 µM,8%
same,growth inhibition,[4]; at 3.7 µM,11%
same,growth inhibition,[4]; at 11.0 µM,21%
same,growth inhibition,[4]; at 33.0 µM,11%
same,growth inhibition,[4]; at 100.0 µM,20%
same,growth inhibition,[5]; at 1.2 µM,12%
same,growth inhibition,[5]; at 3.7 µM,24%
same,growth inhibition,[5]; [17],-14%
same,growth inhibition,[5]; at 11.0 µM,22%
same,growth inhibition,[5]; at 33.0 µM,22%
same,growth inhibition,[5]; [18],8%
same,growth inhibition,[5]; at 50.0 µM,96.2% (active)
same,growth inhibition,[5]; at 100.0 µM,62%
same,growth inhibition,[6]; at 1.2 µM,-5%
same,growth inhibition,[6]; at 3.7 µM,-5%
same,growth inhibition,[6]; [17],-6%
same,growth inhibition,[6]; at 11.0 µM,-1%
same,growth inhibition,[6]; at 33.0 µM,12%
same,growth inhibition,[6]; [18],-12%
same,growth inhibition,[6]; at 50.0 µM,60.6%
same,growth inhibition,[6]; at 100.0 µM,18%
same,growth inhibition,[7]; at 1.2 µM,0%
same,growth inhibition,[7]; at 3.7 µM,-5%
same,growth inhibition,[7]; at 11.0 µM,13%
same,growth inhibition,[7]; at 33.0 µM,34%
same,growth inhibition,[7]; at 100.0 µM,49%
same,growth inhibition,[8]; [17],-4%
same,growth inhibition,[8]; [18],12%
same,growth inhibition,[8]; at 50.0 µM,86.8% (active)
same,growth inhibition,[9]; at 1.2 µM,4%
same,growth inhibition,[9]; at 3.7 µM,5%
same,growth inhibition,[9]; at 11.0 µM,17%
same,growth inhibition,[9]; at 33.0 µM,23%
same,growth inhibition,[9]; at 100.0 µM,23%
same,growth inhibition,[10]; [17],-7%
same,growth inhibition,[10]; [18],7%
same,growth inhibition,[10]; at 50.0 µM,40.5%
same,growth inhibition,[11]; at 1.2 µM,-4%
same,growth inhibition,[11]; at 3.7 µM,-10%
same,growth inhibition,[11]; [17],-4%
same,growth inhibition,[11]; at 11.0 µM,7%
same,growth inhibition,[11]; at 33.0 µM,13%
same,growth inhibition,[11]; [18],15%
same,growth inhibition,[11]; at 50.0 µM,72.5% (active)
same,growth inhibition,[11]; at 100.0 µM,21%
same,growth inhibition,[12]; at 1.2 µM,2%
same,growth inhibition,[12]; at 3.7 µM,5%
same,growth inhibition,[12]; at 11.0 µM,13%
same,growth inhibition,[12]; at 33.0 µM,17%
same,growth inhibition,[12]; at 100.0 µM,32%
same,growth inhibition,[13]; at 1.2 µM,-1%
same,growth inhibition,[13]; at 3.7 µM,-3%
same,growth inhibition,[13]; at 11.0 µM,-2%
same,growth inhibition,[13]; at 33.0 µM,7%
same,growth inhibition,[13]; at 100.0 µM,29%
same,growth inhibition,[14]; at 1.2 µM,0%
same,growth inhibition,[14]; at 3.7 µM,0%
same,growth inhibition,[14]; at 11.0 µM,9%
same,growth inhibition,[14]; at 33.0 µM,23%
same,growth inhibition,[14]; at 100.0 µM,46%
same,growth inhibition,[15]; [17],3%
same,growth inhibition,[15]; [18],68%
same,growth inhibition,[15]; at 50.0 µM,92.7% (active)
same,growth inhibition,[16]; at 1.2 µM,6%
same,growth inhibition,[16]; at 3.7 µM,17%
same,growth inhibition,[16]; at 11.0 µM,29%
same,growth inhibition,[16]; at 33.0 µM,10%
same,growth inhibition,[16]; at 100.0 µM,35%
